The values that follow come from PMC11006913.

This test addresses T1, NKX2-6 (Homo sapiens, UniProt A6NCS4 118-204, R150C).
T1 sequence: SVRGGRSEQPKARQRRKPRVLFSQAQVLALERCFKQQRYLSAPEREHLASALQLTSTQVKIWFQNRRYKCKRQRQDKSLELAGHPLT
Description: PBM; 200 nM protein, PBS. The note with it: dsDNA, one strand shown.
With AAGCCACG, the binding signal is 9.49 upbm affinity estimate (log intensity, higher = more binding, comparable within an allelic series).

For the sequence AAAGTGAG, the binding signal was 10.8 upbm affinity estimate (log intensity, higher = more binding, comparable within an allelic series).

CTACTTTA: the binding signal was 11 upbm affinity estimate (log intensity, higher = more binding, comparable within an allelic series).

Turning to AGGCAGTC, the binding signal was 9.73 upbm affinity estimate (log intensity, higher = more binding, comparable within an allelic series).

Regarding AGGCACCC, the binding signal is 9.55 upbm affinity estimate (log intensity, higher = more binding, comparable within an allelic series).

ACCGGTGG: the binding signal is 9.26 upbm affinity estimate (log intensity, higher = more binding, comparable within an allelic series).

Take GGCATCCC: the binding signal is 9.47 upbm affinity estimate (log intensity, higher = more binding, comparable within an allelic series).

Consider CTGACCCC, for which the binding signal is 9.6 upbm affinity estimate (log intensity, higher = more binding, comparable within an allelic series).

In the case of CCCCGTTC, the binding signal is 9.42 upbm affinity estimate (log intensity, higher = more binding, comparable within an allelic series).

For the sequence CACTCTCA, the binding signal is 10.9 upbm affinity estimate (log intensity, higher = more binding, comparable within an allelic series).

Consider AGAGTGGA, for which the binding signal is 11 upbm affinity estimate (log intensity, higher = more binding, comparable within an allelic series).

On to CCGGTAGG, for which the binding signal is 9.6 upbm affinity estimate (log intensity, higher = more binding, comparable within an allelic series).

In the case of AACGGGAC, the binding signal is 9.62 upbm affinity estimate (log intensity, higher = more binding, comparable within an allelic series).

For AAGAAGTG, the binding signal was 11.2 upbm affinity estimate (log intensity, higher = more binding, comparable within an allelic series).

With CGCGGGCA, the binding signal is 9.67 upbm affinity estimate (log intensity, higher = more binding, comparable within an allelic series).

Consider CTCTTGAC, for which the binding signal is 11.2 upbm affinity estimate (log intensity, higher = more binding, comparable within an allelic series).

Turning to CGGACGGC, the binding signal is 9.24 upbm affinity estimate (log intensity, higher = more binding, comparable within an allelic series).

For CCCGCACA, the binding signal was 9.66 upbm affinity estimate (log intensity, higher = more binding, comparable within an allelic series).

Regarding CACTCGTC, the binding signal is 10.8 upbm affinity estimate (log intensity, higher = more binding, comparable within an allelic series).

AGTAAGTA: the binding signal was 11.1 upbm affinity estimate (log intensity, higher = more binding, comparable within an allelic series).

Consider CATGCCGG, for which the binding signal is 9.42 upbm affinity estimate (log intensity, higher = more binding, comparable within an allelic series).

On to CCCGCCGA, for which the binding signal is 9.28 upbm affinity estimate (log intensity, higher = more binding, comparable within an allelic series).

As for ACAGCGGG, the binding signal was 9.46 upbm affinity estimate (log intensity, higher = more binding, comparable within an allelic series).

On to CGCCTACA, for which the binding signal is 9.72 upbm affinity estimate (log intensity, higher = more binding, comparable within an allelic series).

GACGCCCC: the binding signal was 9.56 upbm affinity estimate (log intensity, higher = more binding, comparable within an allelic series).

As for CGGGCGGA, the binding signal was 9.09 upbm affinity estimate (log intensity, higher = more binding, comparable within an allelic series).

Take GGTCAACC: the binding signal is 9.62 upbm affinity estimate (log intensity, higher = more binding, comparable within an allelic series).

Consider AGAGTGGC, for which the binding signal was 10.9 upbm affinity estimate (log intensity, higher = more binding, comparable within an allelic series).

ATACTTTG: the binding signal was 10.7 upbm affinity estimate (log intensity, higher = more binding, comparable within an allelic series).

As for CCCCCATC, the binding signal was 9.53 upbm affinity estimate (log intensity, higher = more binding, comparable within an allelic series).

In the case of GCATGCGC, the binding signal was 9.48 upbm affinity estimate (log intensity, higher = more binding, comparable within an allelic series).

Regarding CACTTGTC, the binding signal is 11.4 upbm affinity estimate (log intensity, higher = more binding, comparable within an allelic series).

As for GCGGACCA, the binding signal is 9.48 upbm affinity estimate (log intensity, higher = more binding, comparable within an allelic series).

For CGCCCGTC, the binding signal was 9.36 upbm affinity estimate (log intensity, higher = more binding, comparable within an allelic series).

Regarding CGCCAACC, the binding signal is 9.44 upbm affinity estimate (log intensity, higher = more binding, comparable within an allelic series).

Regarding CCCCAACC, the binding signal is 9.37 upbm affinity estimate (log intensity, higher = more binding, comparable within an allelic series).

CCGTAGCG: the binding signal was 9.34 upbm affinity estimate (log intensity, higher = more binding, comparable within an allelic series).

With AAGAGTAG, the binding signal is 10.8 upbm affinity estimate (log intensity, higher = more binding, comparable within an allelic series).

For the sequence CGCTCACC, the binding signal is 9.46 upbm affinity estimate (log intensity, higher = more binding, comparable within an allelic series).
